Test results reported in PubChem BioAssay (NCI).
About 83,000 compounds went through this panel and 20% of them were active in at least one assay; those are over-represented in the sample as a whole.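 Cells were grown in 96-well plates and exposed to the test compound at a single concentration for 48 hours; results are reported as percent growth, with values below 10 considered active.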 Activity calls are given as the source filed them.

How the values were obtained:
Test in all cases: NCI-60 one-dose screen, 48 h (100 = growth as untreated, 0 = no growth, -100 = all killed)
Conditions in all cases: 10 µM unless noted
[1] = test system: NCI-H23 lung
[2] = test system: NCI-H226 lung
[3] = test system: NCI-H322M lung
[4] = test system: HOP-62 NSCLC
[5] = test system: NCI-H460 lung
[6] = test system: HOP-92 NSCLC
[7] = test system: NCI-H522 lung
[8] = test system: A549/ATCC NSCLC
[9] = test system: 786-0 renal
[10] = test system: COLO 205 colon

Measured: growth

COc1ccc(NC(=O)[C@H](C)NC(=O)OC(C)(C)C)cc1C(=O)Nc1cccc(-c2cc(=O)c3c(OC)c(OC)c(OC)cc3o2)c1
active: [1] -24.8% | [3] -0.408% | [4] -17.5% | [5] -21.4% | [6] -50% | [7] -46.4% | [8] 7.37% | [9] 0.528% | [10] -70%
inactive: [2] 16%

COc1ccc(-c2nnc(SCc3ccc(O)c4ncccc34)n2-c2ccccc2)cc1
active: [5] 2.93% | [6] -4.84%
inactive: [1] 17.6% | [2] 30.1% | [3] 19.8% | [4] 19.9% | [7] 15.5% | [8] 26.4% | [9] 25.5% | [10] 68.6%

O=C(Nc1ccc(F)cc1)c1cc(-c2ccc(F)cc2F)ccc1O
inactive: [4] 12% | [8] 30.6% | [9] 15.5% | [10] 96.4%
active: [1] 1.86% | [2] 5.87% | [3] 9.89% | [5] 4.82% | [6] -26.6% | [7] -4.42%

O=C1Nc2cc(OC(F)(F)F)ccc2Oc2ccc(-c3ccnc(N4CC[C@H](O)C4)c3)cc21
inactive: [1] 27.6% | [3] 55.1% | [4] 25.3% | [6] 45.7%
active: [2] -8.84% | [5] -47.1% | [7] -28% | [8] 0.655% | [9] 6.88% | [10] -42%

O=C(Nc1cc(Cl)cc(Cl)c1)Nc1nc2ccc([N+](=O)[O-])cc2s1
active: [1] -37.7% | [2] -9.83% | [3] 9.2% | [4] -4.21% | [5] 1.08% | [6] -6.65% | [7] 1.99% | [8] 9.1% | [10] -49.2%
inactive: [9] 11%

Cc1nn(-c2ccccc2)c2nc(CCl)[nH]c(=O)c12
inactive: [1] 98.8% | [2] 111% | [3] 103% | [4] 98.3% | [5] 102% | [6] 117% | [7] 89.8% | [8] 97.7% | [10] 110%
active: [9] 4.55%

CCCCCCNC(=O)Oc1ccc(/C(=C(\C)c2ccc(Cl)cc2)c2ccc(OCCN(C)C)cc2)cc1
active: [5] 6.53%
inactive: [1] 76.3% | [2] 101% | [3] 78.1% | [4] 75.5% | [6] 38.4% | [7] 83.5% | [8] 72.7% | [9] 39.8% | [10] 11.6%

O=C1[C@H]2Cc3c([nH]c4ccccc34)[C@H](c3ccc(Cl)cc3)N2C(=O)CN1C1CCN(Cc2c(Cl)cccc2Cl)CC1
inactive: [1] 86.5% | [2] 72.5% | [3] 96.9% | [4] 80.1% | [5] 68% | [6] 55.1% | [7] 75.3% | [8] 66.9% | [9] 66% | [10] 54.8%

CCCCSc1nnc(-c2ccc(-c3ccc(Cl)cc3)nc2C)o1
inactive: [1] 95% | [2] 95.9% | [3] 103% | [4] 108% | [5] 101% | [6] 93.4% | [7] 98% | [8] 102% | [9] 96.9% | [10] 101%

CS(=O)(=O)c1nccc(-c2c(-c3ccc(F)c(OCCc4ccc(F)cc4)c3)nc3sccn23)n1
inactive: [1] 10.7% | [2] 78.1% | [4] 15.1% | [8] 83.5% | [9] 87.3% | [10] 86.9%
active: [3] -89.1% | [5] -56% | [6] -26.3% | [7] -74.5%

Oc1ccc(CSc2nnc(-c3cnccn3)o2)c2cccnc12
active: [5] 2.29% | [6] -9.09% | [7] 7.24%
inactive: [1] 12.1% | [2] 23.6% | [3] 31.6% | [4] 20.9% | [8] 20.9% | [9] 24.5% | [10] 85.4%

O=S(=O)(Nc1cc(Cl)c(F)c(Cl)c1)c1ccc(-c2cnc(C3CC3)o2)cc1
inactive: [1] 45.3% | [2] 49.4% | [3] 49.9% | [4] 36.2% | [5] 16.5% | [6] 63% | [7] 32.8% | [8] 41.5% | [9] 43.5%
active: [10] 8.82%

C=C(C)[C@@H]1CC[C@]2(C(=O)ON)CC[C@]3(C)[C@H](CC[C@@H]4[C@@]5(C)C/C(=C/c6ccc(Br)cc6)C(=O)C(C)(C)[C@@H]5CC[C@]43C)[C@@H]12
inactive: [1] 78.4% | [2] 72.6% | [3] 85.1% | [4] 85.9% | [5] 71% | [6] 73.6% | [7] 66.8% | [8] 54.8% | [9] 84.8% | [10] 88%

CCCCCCNC(=O)Oc1ccc(/C(=C(/C)c2ccc(Cl)cc2)c2ccc(OCCN3CCCC3)cc2)cc1
inactive: [1] 48.3% | [2] 83.1% | [3] 69.2% | [4] 65% | [6] 26% | [7] 65.3% | [8] 53.4%
active: [5] -57% | [9] -28.8% | [10] -36.4%

Cc1cc(F)cc(NS(=O)(=O)c2ccc(-c3cnc(C4CC4)o3)cc2)c1
active: [7] 8.89% | [10] 1.45%
inactive: [1] 19.8% | [2] 53.8% | [3] 46.9% | [4] 34.2% | [5] 13.8% | [6] 35.6% | [8] 27.8% | [9] 47%

C=CCn1c(SCC(=O)Nc2cccc(C(=O)/C=C/c3ccc(Br)cc3)c2)nc2ccccc2c1=O
inactive: [1] 85.1% | [2] 94.1% | [3] 86.6% | [4] 96.8% | [5] 94.9% | [6] 78.4% | [7] 75.3% | [8] 86.4% | [9] 97.7% | [10] 111%

CN(C)c1ccc(/C=N/Nc2nc(N/N=C/c3ccc(N(C)C)cc3)nc(N3CCOCC3)n2)cc1
inactive: [1] 99.3% | [2] 93.5% | [3] 100% | [4] 106% | [5] 16.7% | [6] 109% | [7] 98.9% | [8] 74.9% | [9] 84.6% | [10] 108%

CNC(=O)c1cc(Oc2ccc3nc(NC(=O)c4ccc(CN5CCN(C)CC5)c(C(F)(F)F)c4)sc3c2)ccn1
active: [10] -29.9%
inactive: [1] 51.8% | [2] 72.7% | [3] 94.5% | [4] 73.5% | [5] 53.2% | [6] 44.1% | [7] 79.3% | [8] 66.4% | [9] 22.3%

O=C(Nc1ccccc1)Nc1nc2ccc([N+](=O)[O-])cc2s1
inactive: [3] 10% | [9] 14.1%
active: [1] 0.812% | [2] 0.421% | [4] 8.52% | [5] 4.82% | [6] -22.2% | [7] 3.38% | [8] 8.07% | [10] -26.1%

CCN(CC)c1ccc2cc(C(=O)NCCOCCOCCOCCn3cc(CCC(=O)Nc4ccc(C(=O)c5ccc(NC(=O)OC(C)(C)C)cc5)cc4)nn3)c(=O)oc2c1
inactive: [1] 61.7% | [2] 20.3% | [3] 74.5% | [4] 53.5% | [5] 78.9% | [6] 85.7% | [7] 28.4% | [8] 73.1% | [9] 73.2% | [10] 38.2%

Oc1ccc(-c2nnc(SCc3ccc(O)c4ncccc34)o2)cc1
inactive: [1] 13.4% | [3] 19.8% | [4] 13.9% | [7] 11.4% | [8] 15.2% | [9] 20.5% | [10] 46.2%
active: [2] 8.78% | [5] 2.22% | [6] -15.9%

C#C[C@]1(O)CC[C@H]2[C@@H]3CC=C4c5sc(C6CC6)nc5CC[C@]4(C)[C@H]3CC[C@@]21C
inactive: [1] 86.4% | [2] 94.6% | [3] 84.1% | [4] 100% | [5] 82.2% | [6] 120% | [7] 81.6% | [8] 72.5% | [9] 51.2% | [10] 119%

CC(C)=CCc1c(O)c(CC=C(C)C)c2c(c1O)C(=O)C1=C[C@@H]3C[C@H]4C(C)(C)O[C@@](C/C=C(\C)C(=O)O)(C3=O)[C@@]14O2
active: [1] -59.3% | [4] -13.7% | [5] -41.8% | [6] -21.8% | [7] -51.4% | [8] 4.97% | [9] -27.6% | [10] -94.2%
inactive: [2] 72.1% | [3] 21.7%

CCc1ccc(NC(=O)N[C@@H](Cc2cccc(C)c2)C(=O)N[C@@H]2C(=O)N3CCC[C@H]3C(=O)N3CCCC[C@H]3C(=O)N[C@@H](CO)C(=O)N3C[C@H](C)C[C@H]3C(=O)O[C@H]2C)c(F)c1
active: [2] -4.68% | [6] -0.374% | [10] -36%
inactive: [1] 34.4% | [3] 49.9% | [4] 30.5% | [5] 12.5% | [7] 21% | [8] 27.9% | [9] 40.8%

Cc1cc(=O)n2nc(-c3c[nH]c4ccccc34)sc2n1
inactive: [1] 92.6% | [2] 98.6% | [3] 93.4% | [4] 101% | [5] 100% | [6] 98.4% | [7] 90.4% | [8] 96.3% | [9] 106% | [10] 102%

CC[C@@](C)(NC(=O)C(C)(C)NC(=O)[C@@H](NC(=O)[C@@H]1CCCN1C(=O)C(C)(C)NC(=O)[C@H](CC(C)C)NC(=O)CNC(=O)C(C)(C)NC(=O)[C@@H](NC(=O)C(C)(C)NC(=O)[C@H](CCC(N)=O)NC(=O)[C@H](C)NC(=O)C(C)(C)NC(=O)[C@H](C)NC(=O)C(C)(C)NC(=O)[C@H](C)NC(=O)C(C)(C)NC(C)=O)C(C)C)C(C)C)C(=O)N[C@@H](CCC(N)=O)C(=O)N[C@@H](CCC(N)=O)C(=O)N[C@H](CO)CC1CCCCC1
inactive: [1] 16.2% [5 µM] | [2] 47.8% [5 µM] | [3] 48.8% [5 µM] | [4] 47.2% [5 µM] | [5] 35.1% [5 µM] | [8] 47.8% [5 µM]
active: [6] -17.2% [5 µM] | [7] 1.56% [5 µM] | [9] -14.2% [5 µM] | [10] -7.42% [5 µM]
